Assay results from ChEMBL document CHEMBL1157539, “Thousands of chemical starting points for antimalarial lead identification” (Nature, 2010).

Tests used:
Format in all cases: functional
[1] = tested on: Plasmodium falciparum; assay: GSK_TCMDC: Inhibition of Plasmodium falciparum 3D7 in whole red blood cells, using parasite LDH activity as an index of growth. Test compounds present at 2uM
[2] = tested on: Plasmodium falciparum; assay: GSK_TCMDC: Inhibition of Plasmodium falciparum Dd2 in whole red blood cells, using parasite LDH activity as an index of growth. Test compounds present at 2uM
[3] = tested on: HepG2; assay: GSK_TCMDC: Percent inhibition of human HepG2 cell line. Test compounds present at 10uM.

Compound: OCCN1CCN(C(=S)Nc2ccccc2)CC1
- Inhibition [1]: 97%
- Inhibition [2]: 7%
- Inhibition [3]: 6%

Compound: Cl.N=c1n(Cc2ccccc2)c2ccccc2n1CC(O)c1ccc(Cl)c(Cl)c1 (stereo not given)
- Inhibition [1]: 95%
- Inhibition [2]: 98%
- Inhibition [3]: 40%

Compound: COc1cc2c(cc1OCCN1CCC(N3CCCC3)CC1)N(C(=O)/C=C/c1ccccc1Cl)CC2.Cl
- Inhibition [1]: 100%
- Inhibition [2]: 68%
- Inhibition [3]: 38%

Compound: Cc1ccccc1C1CCN(C2CCC(NC(=O)c3cc4cc(Cl)ccc4o3)CC2)CC1 (stereo not given)
- Inhibition [1]: 89%
- Inhibition [2]: 30%
- Inhibition [3]: 22%

Compound: CN(C)CCCNc1ncnc2c1[nH]c1ccc(F)cc12
- Inhibition [1]: 100%
- Inhibition [2]: 0%
- Inhibition [3]: 14%

Compound: CCN(CCN(C)C)Cc1ccc(-c2ccc(NS(=O)(=O)c3cccc(Cl)c3)cc2)cc1.O=C(O)C(F)(F)F
- Inhibition [1]: 97%
- Inhibition [2]: 40%
- Inhibition [3]: 43%

Compound: CN(C)CCN(C)Cc1ccc(-c2ccc(NS(=O)(=O)c3cccc4cccnc34)cc2)cc1.O=C(O)C(F)(F)F
- Inhibition [1]: 93%
- Inhibition [2]: 16%
- Inhibition [3]: 23%

Compound: Cc1ccc(CNC(=O)[C@H](Cc2ccccc2)Nc2ccnc(NCC3CCCCC3)n2)cc1.O=C(O)C(F)(F)F
- Inhibition [1]: 92%
- Inhibition [2]: 61%
- Inhibition [3]: 84%

Compound: CCCC(C)Nc1nc(C)cc(N[C@@H](Cc2ccccc2)C(=O)NCCOc2ccccc2)n1.O=C(O)C(F)(F)F (stereo not given in full)
- Inhibition [1]: 100%
- Inhibition [2]: 68%
- Inhibition [3]: 10%

Compound: Cc1cc(NCC2CCN(CC3CCCCC3)C2)nc(Nc2ccc(Cl)cc2)n1 (stereo not given)
- Inhibition [1]: 100%
- Inhibition [2]: 74%
- Inhibition [3]: 2%

Compound: CCCN(CCCCNC(=O)c1ccc(-c2cccnc2)cc1)C1CCc2c(O)cccc2C1.Cl (stereo not given)
- Inhibition [1]: 87%
- Inhibition [2]: 16%
- Inhibition [3]: 0%

Compound: CC(C)n1cc(CN2CCCC(C(=O)Nc3cccc(-c4cc5ccccc5[nH]4)c3)C2)cn1 (stereo not given)
- Inhibition [1]: 96%
- Inhibition [2]: 65%
- Inhibition [3]: 34%

Compound: O=C(Nc1ccc2c(c1)CCN2C1CCN(Cc2ccc(F)cc2Cl)C1)c1ccco1 (stereo not given)
- Inhibition [1]: 97%
- Inhibition [2]: 96%
- Inhibition [3]: 4%

Compound: COc1cccc(Nc2nccc(NCC(O)c3ccc(C(F)(F)F)cc3)n2)c1 (stereo not given)
- Inhibition [1]: 99%
- Inhibition [2]: 28%
- Inhibition [3]: 14%

Compound: Oc1ccc(Cl)cc1CN1CCC2(CCCN(CC3CCC3)C2)C1 (stereo not given)
- Inhibition [1]: 100%
- Inhibition [2]: 94%
- Inhibition [3]: 5%

Compound: CCCNc1nc(NCc2c(C)cccc2C)nc(NC(C)(C)C)n1
- Inhibition [1]: 91%
- Inhibition [2]: 89%
- Inhibition [3]: 15%

Compound: Cc1ccc(N2CCc3c(-c4cc5cccnc5nc4C)cc(C)nc32)c(Cl)c1.O=C(O)C(F)(F)F
- Inhibition [1]: 96%
- Inhibition [2]: 90%
- Inhibition [3]: 0%

Compound: CN(C)CC1CCCN1Cc1ccccc1-c1cnn(C)c(=O)c1Oc1ccccc1F.O=C(O)C(F)(F)F (stereo not given)
- Inhibition [1]: 95%
- Inhibition [2]: 27%
- Inhibition [3]: 18%

Compound: N=C(N)Nc1nc(-c2cccc(NC(=O)NCCc3c[nH]c4ccc(OCc5ccccc5)cc34)c2)cs1
- Inhibition [1]: 100%
- Inhibition [2]: 30%
- Inhibition [3]: 0%

Compound: Cl.OC(c1cc(C(F)(F)F)nc2c(F)cccc12)C1CCCCN1 (stereo not given)
- Inhibition [1]: 98%
- Inhibition [2]: 74%
- Inhibition [3]: 0%

Compound: Oc1cc(Nc2ccnc3cc(I)ccc23)ccc1F
- Inhibition [1]: 99%
- Inhibition [2]: 99%
- Inhibition [3]: 0%

Compound: COc1cccc(Nc2nc(Nc3cccc(C#N)c3)cc(-c3ccncc3)n2)c1
- Inhibition [1]: 100%
- Inhibition [2]: 46%
- Inhibition [3]: 28%

Compound: COc1cccc2sc(Nc3nc(-c4ccccn4)cs3)nc12
- Inhibition [1]: 94%
- Inhibition [2]: 76%
- Inhibition [3]: 41%

Compound: Cl.O=C(CCCCCCc1ccccc1)Nc1ccc2nc3c(c(NCc4ccccc4)c2c1)CCCC3
- Inhibition [1]: 100%
- Inhibition [2]: 98%
- Inhibition [3]: 19%

Compound: NC(=O)c1cccc(C(=O)Nc2cccc(-c3cccc(-c4nc5cc(C(F)(F)F)ccc5[nH]4)c3)c2)c1
- Inhibition [1]: 100%
- Inhibition [2]: 85%
- Inhibition [3]: 71%

Compound: C=CCn1c(Sc2ccc(C#N)c([N+](=O)[O-])c2)nnc1-c1ccc(Cl)cc1
- Inhibition [1]: 97%
- Inhibition [2]: 85%
- Inhibition [3]: 13%

Compound: CN(C)CCN(C)Cc1ccc(-c2ccc3c(Nc4ccc(Oc5ccccn5)cc4)ccnc3c2)o1
- Inhibition [1]: 100%
- Inhibition [2]: 100%
- Inhibition [3]: 16%

Compound: Cc1cc(Cl)c(Cl)cc1NC(=O)Nc1cccc(C(F)(F)F)c1
- Inhibition [1]: 93%
- Inhibition [2]: 99%
- Inhibition [3]: 1%

Compound: O=C(c1ccccc1F)N(Cc1ccc(Cl)cc1)c1ccccn1
- Inhibition [1]: 84%
- Inhibition [2]: 58%
- Inhibition [3]: 0%

Compound: O=C(Nc1ccc(CCN2CCC(c3nc(COCC(F)(F)F)c(-c4ccccc4)o3)CC2)cc1)c1ccc(F)cc1
- Inhibition [1]: 86%
- Inhibition [2]: 3%
- Inhibition [3]: 9%
